Assay [1] can be described thus: qHTS drug screen for cell cycle checkpoint inhibitors in PARPi-resistant BRCA-mutant ovarian cancer cell lines. (AID 1963452; calls by dose curve). To be noted: PEO1/OlaR viability, CellTiter-Glo luminescence, 96 h, stronger effect = lower value. An outline of the steps:
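PEO1, PEO4 and PEO1/OlaR ovarian cancer cells, 600 per well, exposed 96 h at 37C to a dilution series. Viability read by CellTiter-Glo luminescence, normalized to DMSO and empty wells; activity summarized as Z-AUC.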

Assay [2] in a line: qHTS for identification of novel therapeutic agents for treatment of microphthalmiaassociated transcription factor (MiT) renal cell carcinoma (RCC) (AID 1963991).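 Note: curves scaled with 100% = DMSO viability and 0% = empty wells.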 To be noted: CellTiter-Glo, 48 h, stronger effect = lower value. An outline of the steps: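 UOK109/UOK124/UOK145 (TFE3 fusions, three partners); 500 cells/well; MIPE v4.0, 1912 cpds, 11 conc.; 48 h, 37 C; CellTiter-Glo, 15 min RT; lum. Norm.: DMSO 100%, empty 0%.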

Assay [3] can be described thus: qHTS profiling for inhibitors of Plasmodium falciparum proliferation (AID 504749).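 For activity, negative = inhibition: 0% = DMSO vehicle and full inhibition = artemisinin control.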 Note: nearly all actives have a fitted effect of over 60% in size. Note: potency is the fitted concentration of half-maximal effect. To be noted: P. falciparum in erythrocytes, SYBR Green DNA, 72 h, at 28.7 µM (top of the series). An outline of the steps: (§1)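 In a 72 h erythrocytic culture (37 C, humidified, 5% CO2) at 2.5% hematocrit and 0.3% starting parasitemia, compounds were tested; SYBR Green I in detergent lysis buffer stained parasite DNA overnight.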
On the technique in general: qHTS replaces the single test concentration by a dilution series.

The subject of a further assay is 3D7. Described as above. To be noted: P. falciparum in erythrocytes, SYBR Green DNA, 72 h; series mostly up to 28.7 µM. A digest of the protocol:
as §1

In a further assay the test system is 7G8. Described as above. To be noted: P. falciparum in erythrocytes, SYBR Green DNA, 72 h; series mostly up to 28.7 µM. An outline of the steps:
as §1

For a further assay, the system named is AA1029. The assay is described as above. To be noted: P. falciparum in erythrocytes, SYBR Green DNA, 72 h; series mostly up to 28.7 µM. An outline of the steps: as §1
For a further assay, the system named is AS120. The description is as above. To be noted: P. falciparum in erythrocytes, SYBR Green DNA, 72 h; series mostly up to 28.7 µM. A digest of the protocol: as §1
The next assay deals with ATS189. The description is as above. To be noted: P. falciparum in erythrocytes, SYBR Green DNA, 72 h; series mostly up to 28.7 µM. An outline of the steps: as §1
The test system of a further assay is ATS95. Described as above. To be noted: P. falciparum in erythrocytes, SYBR Green DNA, 72 h; series mostly up to 28.7 µM. An outline of the steps: as §1
Another assay concerns C2A. The assay is described as above. To be noted: P. falciparum in erythrocytes, SYBR Green DNA, 72 h; series mostly up to 28.7 µM. A digest of the protocol:
as §1

The test system of the next assay is CP185. The description is as above. To be noted: P. falciparum in erythrocytes, SYBR Green DNA, 72 h; series mostly up to 28.7 µM. An outline of the steps:
as §1

The test system of another assay is CP191. The assay is described as above. To be noted: P. falciparum in erythrocytes, SYBR Green DNA, 72 h; series mostly up to 28.7 µM. A digest of the protocol: as §1
Another assay deals with CP192. The description is as above. To be noted: P. falciparum in erythrocytes, SYBR Green DNA, 72 h; series mostly up to 28.7 µM. An outline of the steps: as §1
Another assay concerns CP194. The description is as above. To be noted: P. falciparum in erythrocytes, SYBR Green DNA, 72 h; series mostly up to 28.7 µM. A digest of the protocol:
as §1

The next assay relates to CP201. The description is as above. To be noted: P. falciparum in erythrocytes, SYBR Green DNA, 72 h; series mostly up to 28.7 µM. An outline of the steps:
as §1

A further assay concerns CP211. The description is as above. To be noted: P. falciparum in erythrocytes, SYBR Green DNA, 72 h; series mostly up to 28.7 µM. An outline of the steps:
as §1

The next assay has as its system CP215. Described as above. To be noted: P. falciparum in erythrocytes, SYBR Green DNA, 72 h; series mostly up to 28.7 µM. An outline of the steps: as §1
In another assay the test system is CP217. The description is as above. To be noted: P. falciparum in erythrocytes, SYBR Green DNA, 72 h; series mostly up to 28.7 µM. An outline of the steps: as §1
The next assay concerns CP237. The assay is described as above. To be noted: P. falciparum in erythrocytes, SYBR Green DNA, 72 h; series mostly up to 28.7 µM. A digest of the protocol: as §1
For a further assay, the system named is CP203. Described as above. To be noted: P. falciparum in erythrocytes, SYBR Green DNA, 72 h; series mostly up to 28.7 µM. A digest of the protocol: as §1
Where [4] appears, read: measured here: PEO1 parental Z-AUC.
Setting [5] is: TFE3-RCC UOK109 viability, measured here: UOK109 Z-AUC.
Setting [6] is: TFE3-RCC viability, measured here: UOK124 Z-AUC.
[7] abbreviates: TFE3-RCC viability, measured here: UOK145 Z-AUC.

From PubChem BioAssay (NCATS) come the findings set out here.

Results filed as inconclusive are left out. Activity calls are given as the source filed them. Unless noted, calls come from the whole dose curve; as a rule, active = well fitted inhibition curve with a large enough effect; inconclusive = small, poorly fitted or top-dose-only effect; inactive = flat fitted curve, though single readings scatter.

Regarding `NC(=O)c1cnccn1`, the Z-AUC in assay [1] was 0.616 (inactive); in assay [1] (setting [4]), 0.733; in assay [1] (measured here: PEO4 Z-AUC) it was 0.41. For the same compound, the z-score stood at 0.906 in assay [2] (setting [5]), 0.826 in [2] (setting [6]) and 0.673 in assay [2] (setting [7]). For the same compound, the activity, negative = inhibition in assay [3] (parasite line A) is 13.8% (inactive); in assay [3] (parasite line B), 12.8% (inactive). The Potency result with 3D7, in the assay on 7G8, with AA1029, with AS120, in the assay with ATS189 and with ATS95 was “inactive” in each case. Besides, the Potency result in the assay with C2A, in the assay with CP185, in the assay with CP191, with CP192, with CP194 and in the assay on CP211 was “inactive” in each case. In addition, the Potency entry in the assay on CP215, with CP217 and in the assay on CP237 was “inactive” each time. Also, in the assay on CP201, the compound was classed as inactive.

As for `Cc1c(C)c2c(c(C)c1O)CCC(C)(COc1ccc(CC3SC(=O)NC3=O)cc1)O2` (stereo not given), the Z-AUC in assay [1] was 0.635 (inactive); in assay [1] (setting [4]), 0.564; in assay [1] (measured here: PEO4 Z-AUC) it was 0.844. Also, the values for the z-score in assay [2] (setting [5]), in assay [2] (setting [6]) and in [2] (setting [7]) were 0.729, 0.103 and -0.301, respectively. Moreover, the activity, negative = inhibition in [3] (parasite line A) was -7.46% (inactive). Also, the Potency entry in the assay on 3D7, in the assay with ATS95, with C2A, in the assay on CP185 and in the assay with CP192 was “inactive” in each case. The Potency with 7G8 is 10 µM (active). Besides, in the assay with CP201, the compound was classed as inactive.

On to `OCCn1cc(-c2cnc3nnn(Cc4ccc5ncccc5c4)c3n2)cn1`, for which the Z-AUC in assay [1] is -0.182 (inactive); in [1] (setting [4]) it was 0.0266; in assay [1] (measured here: PEO4 Z-AUC), 0.506. In addition, the z-score was 0.421 in [2] (setting [5]), 0.338 in assay [2] (setting [6]) and 0.859 in [2] (setting [7]).

As to `NC(=O)c1ccc(-c2nc(-c3ccc4c(c3)OCO4)c(-c3ccccn3)[nH]2)cc1`, the Z-AUC in assay [1] was 0.53 (inactive); in assay [1] (setting [4]), 1.15; in [1] (measured here: PEO4 Z-AUC), 0.909. The z-score turned out to be 0.874 in [2] (setting [5]), 1.69 in [2] (setting [6]) and 0.197 in [2] (setting [7]).

Regarding `NC[C@H](O)c1ccc(O)c(O)c1`, the Z-AUC in assay [1] is -0.408 (inactive); in assay [1] (setting [4]), -0.854; in assay [1] (measured here: PEO4 Z-AUC), -0.505. The z-score amounted to 0.441 in assay [2] (setting [5]), 0.472 in assay [2] (setting [6]) and 0.785 in assay [2] (setting [7]). Moreover, the activity, negative = inhibition in assay [3] (parasite line A) was 5.08% (inactive); in [3] (parasite line B), 9.63% (inactive). In addition, the Potency entry in the assay on 3D7, in the assay with 7G8, in the assay on AA1029, in the assay with AS120, in the assay with ATS189 and in the assay on ATS95 was “inactive” in each case. Moreover, the Potency entry with C2A, in the assay with CP185, in the assay with CP191, with CP194, in the assay on CP211 and in the assay with CP215 was “inactive” in each case. The Potency result in the assay with CP217 and in the assay with CP237 was “inactive” each time. Further, in the assay on CP201, the compound was classed as inactive.

Take `CC(=O)Oc1ccccc1C(=O)O`: the Z-AUC in [1] was 0.925 (inactive); in [1] (setting [4]), 0.885; in [1] (measured here: PEO4 Z-AUC), 1.16. In addition, the activity, negative = inhibition was 3.3% (inactive) in assay [3] (parasite line A) and 6.15% (inactive) in assay [3] (parasite line B). Also, the Potency entry in the assay on 3D7, in the assay on 7G8, in the assay with AA1029, with AS120, in the assay with ATS189 and in the assay on ATS95 was “inactive” each time. For the same compound, the Potency result in the assay on C2A, in the assay on CP185, in the assay on CP191, with CP192, in the assay with CP194 and with CP203 was “inactive” throughout. In addition, the Potency entry with CP211, in the assay on CP215, in the assay with CP217 and in the assay with CP237 was “inactive” each time. The result in the assay on CP201 was inactive.
